Drawing on the antibiotic and cytotoxicity screens of Wong et al. (2023), this text covers cytotoxicity call for 63 compounds.

Among all 39,000 compounds or so, about 3,300 (8.5%) were called active. This excerpt belongs to a sample that is enriched for actives.

This assay concerns HepG2. As to the kind of experiment: cytotoxicity call (relative viability < 0.9). To be noted: 10 µM.
Regarding `C[C@H]1CN([C@@H](C)CO)C(=O)c2cccc(NC(=O)c3ccncc3)c2O[C@@H]1CN(C)Cc1ccc(Oc2ccccc2)cc1`, the cytotoxicity call was “inactive”.

As for `C[C@@H]1CN([C@@H](C)CO)C(=O)c2cc(NC(=O)CCN3CCOCC3)ccc2O[C@@H]1CN(C)C(=O)Nc1ccc2c(c1)OCO2`, the cytotoxicity call is “active”. On to `CC(C)=CCCC(C)=CCCC(C)=CCO` [trans,trans-FARNESOL ], for which the cytotoxicity call was “inactive”. With `C[C@@H]1CCCCO[C@@H](CN(C)C(=O)Nc2ccc(C(F)(F)F)cc2)[C@H](C)CN([C@@H](C)CO)C(=O)c2cc(NS(=O)(=O)c3cccs3)ccc2O1` the entry was “inactive”; with `C[C@@H]1CN([C@H](C)CO)C(=O)c2cc(NC(=O)Nc3ccccc3)ccc2O[C@@H]1CN(C)Cc1ccc(C(=O)Nc2ccccc2N)cc1`, “inactive”. For the compound `COc1ccc(NC(=O)N(C)C[C@@H]2OCCCC[C@@H](C)Oc3ccc(NS(=O)(=O)c4ccc(C)cc4)cc3C(=O)N([C@H](C)CO)C[C@H]2C)cc1`, the cytotoxicity call was “inactive”. With `COc1ccc(S(=O)(=O)Nc2ccc3c(c2)C(=O)N([C@@H](C)CO)C[C@@H](C)[C@@H](CN(C)Cc2ccc4c(c2)OCO4)OCCCC[C@@H](C)O3)cc1` the entry was “inactive”. Next, `Cc1ccc(S(=O)(=O)Nc2cccc3c2O[C@H](CN(C)S(=O)(=O)c2ccccc2)[C@@H](C)CN([C@H](C)CO)C3=O)cc1`: “inactive”.

As to `C[C@H](CO)N1C[C@H](C)[C@H](CN(C)S(=O)(=O)c2cccs2)OCCCC[C@H](C)Oc2ccc(NC(=O)Cc3ccccc3)cc2C1=O`, the cytotoxicity call was “inactive”. Next, `COCCOC(=O)N1C(=O)[C@@]2(c3cc(C#CC4=CCCCC4)ccc31)[C@H](C(=O)NC[C@H](O)c1ccccc1)[C@H]1C(=O)O[C@H](c3ccccc3)[C@H](c3ccccc3)N1[C@@H]2c1ccc(O)cc1`: “inactive”; `CN(C)CCCNC(=O)[C@H]1[C@H](CO)[C@H]2Cn3c(ccc(-c4ccncc4)c3=O)[C@@H]1N2C(=O)C1CC1`: “inactive”. Next, `COCC#Cc1ccc([C@H]2[C@@H](CO)N3C(=O)CN(C(=O)C4CCOCC4)C[C@@H]23)cc1`: “inactive”; `CC(=O)[C@]1(N)Cc2c(O)c3c(c(O)c2[C@@H](O[C@H]2C[C@H](O)[C@H](O)CO2)C1)C(=O)c1ccccc1C3=O`: “active”.

On to `C[C@@H]1CN([C@@H](C)CO)C(=O)c2cc(NC(=O)Nc3ccc(C(F)(F)F)cc3)ccc2O[C@H]1CN(C)Cc1ccc(C(=O)Nc2ccccc2N)cc1`, for which the cytotoxicity call was “active”. Next, `Cc1noc(C)c1S(=O)(=O)Nc1ccc2c(c1)CC(=O)N([C@H](C)CO)C[C@@H](C)[C@@H](CN(C)CC1CC1)O2`: “inactive”; `Cc1ccc(S(=O)(=O)N[C@@H](Cc2ccccc2)C(=O)NCCn2cc(CN3C(=O)COC[C@H]3c3ccccc3)nn2)cc1`: “inactive”; `N=C(N)c1ccc2nc(-c3cc(CC(=O)N[C@@H](CC(=O)O)C(=O)O)cc(-c4cc(S(N)(=O)=O)ccc4O)c3O)[nH]c2c1`: “inactive”. Consider `COc1cc2ncnc(Nc3ccc(F)c(Cl)c3)c2cc1OCCCN1CCOCC1`, for which the cytotoxicity call was “active”.

Regarding `CCn1c(N)nc2c1c(=O)[nH]c(=O)n2C`, the cytotoxicity call is “inactive”.

For the compound `O=C(C[C@H]1C=C[C@H](NC(=O)c2ccc(F)cc2)[C@H](CO)O1)NCc1ccncn1`, the cytotoxicity call is “inactive”. For `CCC(CC)C(=O)N1c2ccccc2Sc2ccccc21`, the cytotoxicity call was “inactive”.

`CC(=O)N[C@H]1[C@@H](OCc2ccccc2)O[C@H](C(=O)O)[C@@H](OC(C)=O)[C@@H]1OC(C)=O`: the cytotoxicity call was “inactive”.

As to `C[C@@H]1CN([C@H](C)CO)C(=O)c2cc(NS(=O)(=O)c3ccccc3)ccc2O[C@@H](C)CCCCO[C@@H]1CN(C)S(=O)(=O)c1ccc(Cl)cc1`, the cytotoxicity call was “inactive”.

As for `CC(C)CC#Cc1ccc2c(c1)O[C@@H](CN(C)C(=O)Cc1ccncc1)[C@@H](C)CN([C@H](C)CO)S2(=O)=O`, the cytotoxicity call was “inactive”.

With `Cc1noc(C)c1NC(=O)Nc1ccc2c(c1)C(=O)N([C@@H](C)CO)C[C@H](C)[C@@H](CN(C)Cc1ccc3c(c1)OCO3)OCCCC[C@H](C)O2`, the cytotoxicity call was “inactive”.

For `Nc1ncccc1-c1nc2ccc(-c3ccccc3)nc2n1-c1ccc(C2(N)CCC2)cc1`, the cytotoxicity call is “active”. Next, `C[C@H]1CN([C@@H](C)CO)C(=O)c2cc(NC(=O)Nc3ccc(C(F)(F)F)cc3)ccc2O[C@H]1CN(C)S(C)(=O)=O`: “inactive”; `C[C@@H]1CN([C@@H](C)CO)S(=O)(=O)c2ccc(C#Cc3ccncc3)cc2O[C@H]1CN(C)C(=O)C1CCC1`: “active”; `C[C@@H]1CN([C@H](C)CO)C(=O)CCCn2nncc2CO[C@@H]1CN(C)C(=O)Nc1ccc2c(c1)OCCO2`: “inactive”. Next, `COc1ccc(C2=C(NC(=O)c3ccc(OC)cc3-c3cccc(OC)c3)C(=O)c3ccccc3C2=O)cc1`: “active”; `COc1nn(C)cc1C(=O)Nc1ccon1`: “inactive”. Regarding `C[C@H](CO)N1C[C@H](C)[C@@H](CN(C)C(=O)C2CCOCC2)Oc2ncc(C#Cc3cccc(F)c3)cc2C1=O`, the cytotoxicity call was “inactive”. `C[C@@H]1CN([C@H](C)CO)C(=O)Cc2cc(NC(=O)c3ccncc3)ccc2O[C@H]1CN(C)S(=O)(=O)c1cn(C)cn1`: the cytotoxicity call was “inactive”. With `Cc1ccc(S(=O)(=O)Nc2ccc3c(c2)CC(=O)N([C@@H](C)CO)C[C@@H](C)[C@H](CN(C)S(C)(=O)=O)O3)cc1` the entry was “inactive”. For `C[C@@H]1CN([C@@H](C)CO)C(=O)c2cccc(NC(=O)Nc3ccc(F)cc3)c2O[C@H]1CN(C)CC1CCCCC1`, the cytotoxicity call was “inactive”. Consider `C[C@H](CO)N1C[C@H](C)[C@@H](CN(C)Cc2ccc(Cl)c(Cl)c2)Oc2ccc(NC(=O)CCC(F)(F)F)cc2CC1=O`, for which the cytotoxicity call was “inactive”. Next, `CO[C@@H]1CN(C)C(=O)c2cc(NC(=O)C3CCCC3)ccc2OC[C@@H](C)N(C(=O)Nc2ccc(C(F)(F)F)cc2)C[C@H]1C`: “inactive”. Next, `C[C@H]1CN([C@@H](C)CO)C(=O)Cc2cc(NS(=O)(=O)c3ccc(Cl)cc3)ccc2O[C@@H]1CN(C)Cc1ccc(C(F)(F)F)cc1`: “active”; `C[C@@H]1CN([C@@H](C)CO)C(=O)c2cc(NS(=O)(=O)c3ccc(F)cc3)ccc2O[C@@H](C)CCCCO[C@@H]1CN(C)S(=O)(=O)c1ccc(Cl)cc1`: “inactive”; `COc1ccc(COC[C@]23NC(=S)N[C@H](c4ccccc4O2)[C@H]3CO[Si](C)(C)C(C)(C)C)cc1`: “inactive”.

In the case of `CN1CCN(CCCN2c3ccccc3Sc3ccc(C(F)(F)F)cc32)CC1.Cl.Cl`, the cytotoxicity call was “active”.

With `COc1ccc(CN(C)C[C@H]2OCCCC[C@H](C)Oc3ccc(NS(=O)(=O)c4ccc(C)cc4)cc3C(=O)N([C@@H](C)CO)C[C@H]2C)cc1`, the cytotoxicity call was “inactive”. With `CCNC(=O)CCC(N)C(=O)[O-].[K+]` (stereo not given) the entry was “inactive”; with `O=C(C[C@H]1C=C[C@@H](NC(=O)CN2CCOCC2)[C@H](CO)O1)NCCc1ccncc1`, “inactive”; with `C[C@@H]1CCCCO[C@H](CN(C)C(=O)Nc2cccc3ccccc23)[C@@H](C)CN([C@@H](C)CO)C(=O)c2cc(N(C)C)ccc2O1`, “inactive”. Take `COc1ccc(C#Cc2ccc3c(c2)[C@@]2(C(=O)N3C(=O)N[C@@H](C)c3ccccc3)[C@H](c3ccc(OCCO)cc3)N3[C@H](c4ccccc4)[C@H](c4ccccc4)OC(=O)[C@H]3[C@@H]2C(=O)O)cc1`: the cytotoxicity call was “active”. As for `C[C@H](CO)N1C[C@H](C)[C@@H](CN(C)Cc2ccc(C(=O)O)cc2)OCc2ccccc2-c2c(n(C)c3ccccc23)C1=O`, the cytotoxicity call was “inactive”. With `Cc1ccc(S(=O)(=O)N(C)C[C@@H]2OCCCC[C@@H](C)Oc3ccc(NC(=O)Nc4ccc(F)cc4)cc3C(=O)N([C@H](C)CO)C[C@H]2C)cc1` the entry was “active”; with `C[C@@H]1CCCCO[C@@H](CN(C)C(=O)c2ccccc2)[C@H](C)CN([C@@H](C)CO)C(=O)c2cc(NC(=O)c3ccccc3)ccc2O1`, “inactive”; with `C[C@H](CO)N1C[C@H](C)[C@H](CN(C)C(=O)Nc2ccc(C(F)(F)F)cc2)Oc2c(NC(=O)Nc3ccc(F)cc3)cccc2C1=O`, “inactive”. Regarding `C[C@@H]1CCCCO[C@@H](CN(C)C(=O)Nc2cccc3ccccc23)[C@H](C)CN([C@@H](C)CO)C(=O)c2cc(NC(=O)Nc3ccc(F)cc3)ccc2O1`, the cytotoxicity call is “inactive”.

As for `C[C@@H]1CN([C@H](C)CO)S(=O)(=O)c2ccc(-c3ccc(F)cc3)cc2O[C@H]1CN(C)S(C)(=O)=O`, the cytotoxicity call was “inactive”. With `CC(C)NC(=O)N(C)C[C@@H]1Oc2ccc(NC(=O)Nc3ccc4c(c3)OCO4)cc2CC(=O)N([C@H](C)CO)C[C@H]1C`, the cytotoxicity call was “inactive”. For the compound `COc1ccc(NC(=O)Nc2ccc3c(c2)C(=O)N([C@@H](C)CO)C[C@H](C)[C@H](CN(C)Cc2ccc(Cl)c(Cl)c2)OCCCC[C@@H](C)O3)cc1`, the cytotoxicity call is “inactive”.

With `COCC#Cc1ccc2c(c1)O[C@@H](CN(C)C(=O)C1CCOCC1)[C@@H](C)CN([C@H](C)CO)S2(=O)=O`, the cytotoxicity call is “inactive”.

With `C[C@@H]1CN([C@@H](C)CO)C(=O)c2cc(NC(=O)Nc3ccccc3)ccc2O[C@@H](C)CCCCO[C@@H]1CN(C)C(=O)Nc1ccccc1`, the cytotoxicity call was “inactive”. With `COc1ccc(C#Cc2cnc3c(c2)C(=O)N([C@@H](C)CO)C[C@H](C)[C@@H](CN(C)C(=O)CN(C)C)O3)cc1` the entry was “inactive”; with `O[C@H]1[C@H](O)[C@@H](O)[C@H]2O[C@@H]2[C@@H]1O`, “inactive”. On to `COc1ccc(NC(=O)Nc2ccc3c(c2)C(=O)N([C@@H](C)CO)C[C@@H](C)[C@H](CN(C)C(=O)Nc2cccc4ccccc24)O3)cc1`, for which the cytotoxicity call is “inactive”. With `COc1ccc(CN(C)C[C@@H]2Oc3ccc(NC(=O)Nc4ccc(C(F)(F)F)cc4)cc3CC(=O)N([C@H](C)CO)C[C@@H]2C)cc1` the entry was “active”; with `COCC(=O)Nc1c(I)c(C(=O)NC[C@@H](O)CO)c(I)c(C(=O)N(C)C[C@@H](O)CO)c1I`, “inactive”; with `COc1ccc(CN(C)C[C@@H]2Oc3ccc(NC(=O)Nc4cccc5ccccc45)cc3CC(=O)N([C@H](C)CO)C[C@@H]2C)cc1`, “inactive”. With `COc1ccc(NC(=O)Nc2ccc3c(c2)CC(=O)N([C@H](C)CO)C[C@H](C)[C@@H](CN(C)Cc2ccc(-c4ccccc4)cc2)O3)cc1` the entry was “inactive”.
